Data reported in the antibiotic and cytotoxicity screens of Wong et al. (2023).
About 1,500 (3.8%) of roughly 39,000 compounds were called active. This is one part of a sample in which actives are shown more often than they occur.

Each compound was assayed on HSkMC (human skeletal muscle cells) (assay: cytotoxicity call (relative viability < 0.9)). Settings: 10 µM.
With `C[C@H]1CN([C@@H](C)CO)C(=O)c2cccc(NC(=O)CCCCCC(=O)Nc3ccccc3N)c2O[C@@H]1CN(C)C(=O)Nc1ccccc1` the cytotoxicity call was “inactive”.
For `C[C@H](CO)N1C[C@H](C)[C@H](CN(C)CC2CCOCC2)Oc2ncc(C#Cc3cccc(F)c3)cc2C1=O`, the cytotoxicity call was “inactive”.
With `CN1C(=O)c2cc(NC(=O)c3ccc(F)c(F)c3)ccc2OC[C@@H]2O[C@H](CC(=O)N3CCOCC3)CC[C@@H]21` the cytotoxicity call was “inactive”.
In the case of `CCOC(=O)C1CCN(c2cn[nH]c(=O)n2)CC1`, the cytotoxicity call is reported as “inactive”.
`CC(C)C#Cc1ccc2c(c1)O[C@H](CN(C)C(=O)Cc1ccccn1)[C@H](C)CN([C@H](C)CO)S2(=O)=O` was tested, and the cytotoxicity call was “inactive”.
For `CN1CCN(C(=O)C[C@H]2C[C@@H]3c4cc(NS(=O)(=O)c5ccc(F)cc5)ccc4O[C@@H]3[C@@H](CO)O2)CC1`, the cytotoxicity call was “inactive”.
For `CC(C)NC(=O)Nc1ccc2c(c1)C(=O)N([C@@H](C)CO)C[C@H](C)[C@@H](CN(C)Cc1ccc3c(c1)OCO3)O2`, the cytotoxicity call was “inactive”.
In the case of `CCN1CCO[C@@]2(O)C=CC(=O)C=C12`, the cytotoxicity call is reported as “inactive”.
For `COc1cc(C(=O)NCc2ccc(OCCN(C)C)cc2)cc(OC)c1OC.Cl`, the cytotoxicity call was “inactive”.
`Cc1cc(-c2ccccc2)nc(SCc2ccccc2)c1C#N` was tested, and the cytotoxicity call was “inactive”.
With `O=C(O)c1ccoc1` the cytotoxicity call was “inactive”.
For `C[C@H](CO)N1C[C@H](C)[C@@H](CN(C)Cc2ccc(Cl)c(Cl)c2)Oc2ccc(NC(=O)Nc3ccccc3)cc2C1=O`, the cytotoxicity call was “inactive”.
With `CC(C)NC(=O)N(C)C[C@H]1Oc2ccc(NC(=O)C3CCCCC3)cc2C(=O)N([C@H](C)CO)C[C@H]1C` the cytotoxicity call was “inactive”.
In the case of `C=CC[C@@H](CC(=O)N[C@H](CO)Cc1ccccc1)C(=O)NC[C@H](OC(=O)[C@@H](CC=C)Cc1ccc(F)cc1)c1ccccc1`, the cytotoxicity call is reported as “active”.
With `Oc1cc(O)c2c(c1)OC(c1cc(O)c(O)c(O)c1)C(O)C2c1c(O)cc(O)c2c1OC(c1cc(O)c(O)c(O)c1)C(O)C2c1c(O)cc(O)c2c1OC(c1cc(O)c(O)c(O)c1)C(O)C2` (stereo not drawn) the cytotoxicity call was “inactive”.
With `C[C@@H]1CN([C@@H](C)CO)C(=O)Cc2cc(NC(=O)Nc3cccc4ccccc34)ccc2O[C@@H]1CN(C)C(=O)Nc1cccc2ccccc12` the cytotoxicity call was “inactive”.
In the case of `COc1cc(NC(=O)c2cccc(-n3cc(NC(=O)Nc4cccc(C)c4)cn3)c2)cc(OC)c1OC`, the cytotoxicity call is reported as “active”.
In the case of `C=CCN1C(=O)[C@@]2(O[C@@H](CCO)[C@H]([Si](C)(C)F)[C@H]2C)c2cc(N3C(=O)c4cccc5cccc3c45)ccc21`, the cytotoxicity call is reported as “inactive”.
For `Cc1ccc(S(=O)(=O)Nc2ccc3c(c2)C(=O)N([C@H](C)CO)C[C@@H](C)[C@H](CN(C)Cc2ccc(Cl)c(Cl)c2)OCCCC[C@@H](C)O3)cc1`, the cytotoxicity call was “inactive”.
`C[C@@H]1CN([C@H](C)CO)C(=O)c2cccc(NC(=O)c3nc4ccccc4s3)c2O[C@H]1CN(C)C(=O)Nc1cccc2ccccc12` was tested, and the cytotoxicity call was “inactive”.
`C[C@H](CO)N1C[C@H](C)[C@@H](CN(C)C(=O)Nc2cccc(F)c2)Oc2cc(C#CC3(O)CCCC3)ccc2S1(=O)=O` was tested, and the cytotoxicity call was “inactive”.
With `COc1ccc(COCC23Oc4ccccc4[C@H]([C@H]2CO)n2c(c4ccccc4c(-c4ccccc4)c2=O)N3C)cc1` the cytotoxicity call was “inactive”.
For `NCC1OC(OC2C(CO)OC(OC3C(O)C(N)CC(N)C3OC3OC(CN)C(O)C(O)C3N)C2O)C(N)C(O)C1O.O=S(=O)(O)O.O=S(=O)(O)O.O=S(=O)(O)O` (stereo not drawn), the cytotoxicity call was “inactive”.
With `Cc1noc(C)c1S(=O)(=O)N(C)C[C@H]1Oc2ccc(NC(=O)Cn3cnnn3)cc2C(=O)N([C@@H](C)CO)C[C@H]1C` the cytotoxicity call was “inactive”.
In the case of `C[C@@H]1CCCCO[C@@H](CN(C)C(=O)Nc2cccc3ccccc23)[C@H](C)CN([C@@H](C)CO)C(=O)c2cc(NC(=O)c3ccncc3)ccc2O1`, the cytotoxicity call is reported as “inactive”.
For `Cc1ccc(S(=O)(=O)Oc2ccc(/N=N/c3ccc(-c4ccc(/N=N/c5c(O)ccc6cc(S(=O)(=O)O)cc(S(=O)(=O)O)c56)c(C)c4)cc3C)cc2)cc1`, the cytotoxicity call was “inactive”.
In the case of `C[C@@H]1CN([C@H](C)CO)C(=O)c2cc(NC(=O)Nc3ccccc3)ccc2O[C@@H]1CN(C)C(=O)Nc1cccc2ccccc12`, the cytotoxicity call is reported as “active”.
For `COc1ccc(NC(=O)Nc2ccc3c(c2)C(=O)N([C@H](C)CO)C[C@H](C)[C@@H](CN(C)Cc2ccc(C(F)(F)F)cc2)OCCCC[C@@H](C)O3)cc1`, the cytotoxicity call was “inactive”.
`C[C@H]1CN([C@@H](C)CO)C(=O)Cc2cc(NC(=O)Nc3ccc(F)cc3)ccc2O[C@@H]1CN(C)Cc1ccc(C(F)(F)F)cc1` was tested, and the cytotoxicity call was “inactive”.
`C[C@H]1CN([C@@H](C)CO)C(=O)Cc2cc(NC(=O)Nc3cccc4ccccc34)ccc2O[C@@H]1CN(C)CC1CCCCC1` was tested, and the cytotoxicity call was “active”.
With `O=C(c1ccc(Cl)cc1)c1coc2c1cc(O)c1ccccc12` the cytotoxicity call was “active”.
`COCC(=O)N1C[C@@H](C(=O)N2CCCO2)C[C@@H]2OCC[C@@H]21` was tested, and the cytotoxicity call was “inactive”.
`CC(C)Cn1c(=O)n(C)c(=O)c2[nH]cnc21` was tested, and the cytotoxicity call was “inactive”.
`C[C@H]1CN([C@@H](C)CO)C(=O)Cc2cc(NS(=O)(=O)c3ccc(Cl)cc3)ccc2O[C@@H]1CN(C)Cc1ccc(Cl)c(Cl)c1` was tested, and the cytotoxicity call was “inactive”.
With `C[C@@H]1CN([C@@H](C)CO)C(=O)Cc2cc(NC(=O)Nc3ccc(C(F)(F)F)cc3)ccc2O[C@@H]1CN(C)Cc1ccncc1` the cytotoxicity call was “inactive”.
`CC(C)C#Cc1cnc2c(c1)C(=O)N([C@H](C)CO)C[C@H](C)[C@H](CN(C)S(=O)(=O)c1cn(C)cn1)O2` was tested, and the cytotoxicity call was “inactive”.
For `COc1ccc(S(=O)(=O)Nc2ccc3c(c2)C(=O)N([C@H](C)CO)C[C@@H](C)[C@H](CN(C)S(C)(=O)=O)O3)cc1`, the cytotoxicity call was “inactive”.
`COc1ccc(S(=O)(=O)Nc2ccc3c(c2)C(=O)N([C@H](C)CO)C[C@@H](C)[C@H](CN(C)Cc2ccc(Cl)c(Cl)c2)O3)cc1` was tested, and the cytotoxicity call was “active”.
In the case of `C[C@H]1CN([C@@H](C)CO)C(=O)Cc2cc(NC(=O)Nc3ccc(F)cc3)ccc2O[C@H]1CN(C)Cc1ccc(Cl)c(Cl)c1`, the cytotoxicity call is reported as “active”.
For `C[C@@H]1CN([C@@H](C)CO)C(=O)c2cc(NC(=O)Cc3cn(C)c4ccccc34)ccc2O[C@@H]1CN(C)S(C)(=O)=O`, the cytotoxicity call was “inactive”.
In the case of `CO[C@@H]1CN(C)C(=O)c2ccc(NC(=O)C3CC3)cc2OC[C@H](C)N(C(=O)CN2CCOCC2)C[C@@H]1C`, the cytotoxicity call is reported as “inactive”.
With `CO[C@H](C(=O)N(C)C[C@H]1OCc2ccccc2-c2c(n(C)c3ccccc23)C(=O)N([C@@H](C)CO)C[C@H]1C)c1ccccc1` the cytotoxicity call was “inactive”.
